ALDH1A1 block: ALDH1A1 (human) enzyme inhibition | P00352 | Purified ALDH1A1, NADH fluorescence, propionaldehyde substrate | Potency, µM (highest dose often 75.3 µM), for inactives: at the top dose activity, negative = inhibition, hits mostly inhibitors | 220,000 compounds, 7.3% hits; active = well fitted inhibition curve with a large enough effect, not every such curve was filed as active; inconclusive = small, poorly fitted or top-dose-only effect, or another doubt; inactive = no such curve, though single readings can be large or run the other way;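 note: plate controls were no enzyme wells and a reference inhibitor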
Target sequence (P00352 whole entry, looked up): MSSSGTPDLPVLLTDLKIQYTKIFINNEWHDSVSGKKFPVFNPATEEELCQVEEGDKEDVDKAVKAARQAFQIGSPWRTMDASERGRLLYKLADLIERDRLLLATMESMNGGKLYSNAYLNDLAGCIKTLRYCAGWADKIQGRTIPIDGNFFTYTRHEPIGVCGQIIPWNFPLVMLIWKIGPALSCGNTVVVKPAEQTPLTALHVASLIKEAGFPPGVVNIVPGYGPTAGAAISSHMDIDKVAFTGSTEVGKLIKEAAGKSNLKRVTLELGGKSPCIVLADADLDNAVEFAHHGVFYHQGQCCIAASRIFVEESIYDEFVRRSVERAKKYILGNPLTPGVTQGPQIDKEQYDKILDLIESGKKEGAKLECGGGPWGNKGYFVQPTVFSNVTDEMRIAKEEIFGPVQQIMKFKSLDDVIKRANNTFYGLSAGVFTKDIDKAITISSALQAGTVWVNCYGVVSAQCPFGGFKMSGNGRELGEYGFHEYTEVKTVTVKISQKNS
HPGD block: inhibitors of human 15-hydroxyprostaglandin dehydrogenase (HPGD); P15428; AID 894; 150,000 compounds, 4.3% hits; purified HPGD, NADH fluorescence kinetic, PGE2 substrate; Potency, µM, for the others: at the top dose activity change, negative = inhibition, actives largely listed as inhibitors; active = well fitted inhibition curve with a large enough effect, not every such curve was filed as active; inconclusive = small, poorly fitted or top-dose-only effect, or another doubt; inactive = no such curve, though single readings can be large or run the other way; note: % is set by controls: 0 for no effect and ±100 for the full control effect
Target sequence (P15428 whole entry, looked up): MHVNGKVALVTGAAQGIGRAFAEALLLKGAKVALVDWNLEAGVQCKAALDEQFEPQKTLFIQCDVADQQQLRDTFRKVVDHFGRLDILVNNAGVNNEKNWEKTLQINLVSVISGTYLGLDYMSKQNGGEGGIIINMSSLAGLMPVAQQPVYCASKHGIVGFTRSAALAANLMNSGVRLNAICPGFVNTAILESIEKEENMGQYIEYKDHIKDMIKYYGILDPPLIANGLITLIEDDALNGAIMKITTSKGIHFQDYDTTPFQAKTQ
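NADH formation kinetics: reaction with 30 uM PGE2 and 1 mM NAD+ (final), 20 nM enzyme, Tris-HCl pH 8 with Tween 20, after 15 min compound preincubation at room temperature. Fluorescence change, last versus first of five reads.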
HTT cytoprotect: cytoprotection in Huntington HTT-Q103 PC12 cell model | 230,000 compounds, 0.14% hits | AID 1471 | PC12 HTT-Q103 induced, cytoprotection, ATP luminescence, 40 h | Potency, µM (titrated, usually from 56.4 µM), for the others: cytoprotection (ATP increase), most hits filed as activators; note: % of control where 0% means no effect; nearly all actives have a fitted effect of over 45% in size
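Readout: ATPlite luminescence (ATP level). Model: stable PC12, inducible Htt exon1 Q103-GFP. Inducer: tebufenozide, 100 nM final. Compounds: dose series. No G418 in medium.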
HTT aggregate: reduces HttQ103-GFP aggregates in PC12 cells; Potency, µM (highest dose often 46.1 µM), without a hit: at the top dose activity change, negative = inhibition, most hits filed as inhibitors; PC12 HttQ103-GFP aggregates, Acumen cytometry, 40 h; 220,000 compounds, 1.1% hits; note: % is set by controls: 0 for no effect and ±100 for the full control effect; nearly all actives have a fitted effect of over 60% in size
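Compounds (qHTS titration) were added to PC12 cells expressing an ecdysone-driven HTT exon 1 Q103–GFP fusion after induction with 100 nM tebufenozide. Aggregate formation was measured as GFP objects in cell lysates.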
LMNA splice mod: changes lamin A minigene splicing in HeLa cells; Potency, µM (highest dose often 46.1 µM), for the others: at the top dose ratio change, negative = inhibition, actives largely listed as inhibitors; HeLa LMNA splicing GFP/RFP minigene ratio, 48 h; 200,000 compounds, 0.01% hits; AID 1487; active = well fitted inhibition curve with a large enough effect in the signal ratio, with a control signal flat, not every such curve was filed as active; inconclusive = small, poorly fitted or top-dose-only effect, or effect the other way, or a change in a side signal; the % refers to the signal ratio; note: % is set by controls: 0 for no effect and ±100 for the full control effect
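S3 HeLa cells stably expressing lamin A-EGFP splicing minigene plus DsRed2, 600 cells/well, 48 h compound exposure at 37C. Laser-scanning cytometry; analysed as GFP (500-530 nm)/RFP (575-640 nm) total intensity ratio; 0.5% DMSO vehicle.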
Luc counter: blocks Kinase-Glo luciferase, a counter-screen artifact. Potency, µM (series often up to 38.3 µM), inactives show at the highest dose activity change, negative = inhibition, hits mostly inhibitors. Q27757. AID 1379. Kinase-Glo luciferase, ATP luminescence, 8 min. 200,000 compounds, 0.28% hits; note: % is set by controls: 0 for no effect and ±100 for the full control effect; nearly all actives have a fitted effect of over 60% in size
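Kinase-Glo luciferase light output from ATP and luciferin was measured with 10 uM ATP, within the enzyme's linear range. Buffer: 50 mM imidazole pH 7.2, 50 mM KCl, 7 mM MgCl2, 0.01% Tween 20, 0.05% BSA; luminescence read after 8 min at ambient temperature.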
* hit, by the source's call; ? = inconclusive; . = no result shown; [ ] = dose if it differs, or a comment. The list is not random: actives were taken first. Their share in the collection is about 9%. Unless noted, calls come from the whole dose curve; as a rule, active = well fitted curve in the direction sought with a large enough effect; inconclusive = small, poorly fitted or top-dose-only effect, or another doubt; inactive = no such curve, though single readings can be large; an effect the other way counts as inactive or inconclusive. Potency is the fitted concentration of half-maximal effect.

SMILES | ALDH1A1 block | HPGD block | HTT cytoprotect | HTT aggregate | LMNA splice mod | Luc counter
COC(=O)CSc1nc2ccc(NC(=O)CSc3nnnn3Cc3ccccc3)cc2s1 | 4.5µM* | ? | -18% | 0% | -3% | -2%
O=C(CN1CCN(S(=O)(=O)c2ccc(Br)cc2)CC1)Nc1ccc2c(c1)OCCO2 | 25µM* | -10% | -13% | 16% | -9% | 2%
Cc1cccc(C)c1Nc1ncnc(N)c1[N+](=O)[O-] | 15% | 0% | 3%[10 µM] | -13% | -9% | 1%
Cc1ccc(CSCCNC(=O)c2ccc(C)cc2)cc1 | ? | . | -1% | -5% | ? | 0%
COc1cccc(C(=O)CC2c3c(c(Br)c4c(c3OC)OCO4)CCN2C)c1 (stereo not given) | 7.9µM* | ? | -34% | . | . | -1%
COc1cc(OC)cc(C(=O)Nc2nnc(NC(=S)Nc3ccccc3)s2)c1 | 22µM* | -20% | 29%[10 µM] | 26% | ? | 2%
O=C(c1cnn2c(C(F)(F)F)cc(-c3ccccc3)nc12)N1CCCCC1c1cccnc1 (stereo not given) | ? | . | -37%[1.9 µM] | 30%[9.22 µM] | ? | 0%
O=C(CCCCl)NC(=S)Nc1ccc(CN2CCOCC2)cc1 | 20µM* | . | -4%[10 µM] | -1%[9.22 µM] | . | .
O=C(COCc1cc(-c2cccs2)on1)Nc1ccc(OC(F)(F)F)cc1 | . | . | . | . | 10%[46 µM] | .
CCn1nnnc1SCC(=O)Nc1cccc(NC(C)=O)c1 | -16% | -10% | 1% | 5% | 2% | 0%
C=CCN1C(=O)C(CC(=O)Nc2ccc(C)cc2)SC1=Nc1c(C)n(C)n(-c2ccccc2)c1=O (stereo not given) | 2% | -5% | -6% | 30% | -4% | -1%
O=C(OCn1nnc2ccccc2c1=O)c1ccc2ncsc2c1 | ? | 25µM* | -45% | -1% | ? | 0%
Cc1sc2ncnc(NCCc3ccc(S(N)(=O)=O)cc3)c2c1C | 29% | -14% | -11% | 0.71µM* | ? | -2%
Oc1ccc(C(=S)N2CCCCC2)cc1 | 22µM* | ? | 2%[10 µM] | 4% | -1% | -4%
CCOC(=O)C1(CCCc2ccccc2)CCN(C(=O)c2cnc(C)cn2)CC1 | 4.5µM* | . | 1%[10 µM] | -4%[9.22 µM] | . | 3%
C(=N/n1c2ccccc2c2ccccc21)/c1ccco1 | 10µM* | -14% | 2% | -7% | 3% | 0%
Cc1ccccc1C(=O)Nc1nnc(SC(C)C)s1 | 16µM* | . | -54% | -15% | . | -6%
COc1ccc(-n2c(NN)nc3sc4c(c3c2=O)CCCC4)cc1 | ? | . | . | -19% | ? | 0%
C=C1C2(C(=O)NCc3ccco3)CCC(C2)C1(C)C (stereo not given) | -6% | 25µM* | 5%[10 µM] | -12% | -7% | -6%
O=C(Nc1cccc2c1CCCC2)N1CCOc2ccc(Cl)cc21 | . | . | . | . | 3%[46 µM] | .
O=C(COC(=O)c1cccc(S(=O)(=O)NCc2ccccc2)c1)c1ccccc1 | -11% | 20µM* | 9%[10 µM] | 7% | ? | 3%
COc1ccc(/C=N/Nc2nc(-c3cccnc3)nc3ccccc23)cc1OC | . | . | -15%[10 µM] | -14%[9.22 µM] | . | .
CC(C)CNc1cc(=O)n(C)c(=O)n1C | 8% | 1% | 7% | 14% | 11% | 3%
CC(C)CC(=O)Nc1nc2ccc(S(C)(=O)=O)cc2s1 | ? | . | 29%[10 µM] | 11%[9.22 µM] | 5%[46 µM] | 3%
CC(NC(=O)c1cc2ccccc2o1)C(=O)O (stereo not given) | 22µM* | -6% | 26% | 9% | 4% | 1%
SMILES | ALDH1A1 block | HPGD block | HTT cytoprotect | HTT aggregate | LMNA splice mod | Luc counter
CC(C)(C)C(=O)/C(=C\c1ccc([N+](=O)[O-])cc1)n1cncn1 | -11% | ? | ? | 5µM* | ? | 0%
Cc1c(C(=O)N2CCOCC2)oc2ccc(S(=O)(=O)N3CCCCCC3)cc12 | -3% | -16% | -17% | 16% | ? | -1%
CCCCOc1ccc(C(=O)N2CCCCCC2)cc1 | ? | 0.79µM* | 5%[10 µM] | -19% | -15% | -1%
O=c1c(Cl)c(N2CCN(c3ccc(F)cc3)CC2)cnn1C12CC3CC(CC(C3)C1)C2 | ? | -13% | 24%[10 µM] | -14% | -7% | 2%
Cc1ccccc1C(=O)NNC(=O)c1ccc(Br)cc1 | -2% | . | -58% | 2% | . | -3%
O=S(=O)(NCc1csc(-c2ccccc2)n1)c1ccc(Cl)s1 | -3% | 18µM* | 13% | -4% | 1% | 3%
COc1cc(C2CC(=O)C=C(O)C2)cc(OC)c1OC (stereo not given) | 1% | -5% | -4% | -3% | 11% | 1%
O=C(Cc1c(F)cccc1Cl)NCCN1CCOCC1 | 0% | . | -10%[10 µM] | -12%[9.22 µM] | . | -9%
COC(=O)c1c(NC(C)=O)sc2c1CCCCC2 | 16µM* | 28µM* | -17%[10 µM] | 0% | 13% | -3%
Cc1cccc(CNc2ncncc2-c2cccc(C#N)c2)c1 | 3% | -24% | -7% | . | 6% | -3%
O=S(=O)(Nc1ccc(Cl)cc1)c1ccc(N2CCOCC2)c(NC(=S)NC2CC2)c1 | 8.9µM* | . | -3% | -21% | -3%[46 µM] | -1%
Cc1ccc(S(=O)(=O)NCC(=O)N(CC(=O)NCC2CCCO2)Cc2ccccc2)cc1 (stereo not given) | ? | -1% | 6% | -16% | 13% | -4%
c1ccc(COn2c(-c3ccccc3)nc3c2CCc2nonc2-3)cc1 | 8.9µM* | . | -17% | 15% | ? | .
NNC(=O)c1sccc1OCc1ccc(Cl)cc1 | 2.2µM* | . | -27% | 7% | -29%[46 µM] | -5%
O=[N+]([O-])c1ccc(OC/C=C2\Oc3ccc([N+](=O)[O-])cc3C2N2CCOCC2)cc1 (stereo not given) | 25µM* | -7% | -18%[10 µM] | -7% | -13% | 4%
COc1cccc(/C=C/c2nc3c(cnn3-c3ccccc3)c(=O)[nH]2)c1 | ? | . | -15% | 12% | ? | 1%
N/C(=N\OC(=O)/C=C/c1ccccc1Cl)c1ccncc1 | 10µM* | . | ? | 14% | . | 1%
CN(NS(=O)(=O)c1ccc(Cl)cc1)c1nc(C(F)(F)F)nc2ccccc12 | 20% | . | -56% | 10µM* | ? | -3%
CCOC(=O)c1c(NC(=O)COC)sc2c1CCCC2 | ? | -15% | -7% | -4% | 6% | 3%
Cc1cc(C)c(C(=O)COC(=O)c2cccc(S(=O)(=O)NCc3ccccc3)c2)cc1C | 7% | -23% | 18%[10 µM] | -16% | -17% | 0%
CN1C(=O)c2cccc3c(S(=O)(=O)Nc4ccccn4)ccc1c23 | ? | -19% | 19%[1.9 µM] | 22% | ? | -1%
